Bioassay records: PubChem, several laboratories
Compounds with a hit are over-represented: about 4.7% of the library has one in this group of screens.
PfHsp90 yeast 2 – growth inhibition of PfHsp90-expressing yeast, primary screen, antimalarial PfHsp90 inhibitor project, S. cerevisiae, BacTiter-Glo luminescence, single point, set 2; BacTiter-Glo ATP, 48 h; yeast lacking PDR1 and PDR3 efflux regulators; inhibition, % at 9.4 µM; 310,000 compounds, 0.32% hits; AID 504621, 2011;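 active = every replicate shows inhibition above about 80%, whatever the replicate mean, limit read from the data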
tim23-1 inh – growth inhibitors of tim23-1 mutant yeast, primary screen, luminescence, uHTS; inhibition, % at 20 µM; 330,000 compounds, 1.3% hits; S. cerevisiae tim23-1 growth, BacTiter-Glo luminescence, 24 h; AID 463212, 2010;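 active = growth inhibition of the mutant yeast at or above 50%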;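 also: temperature-sensitive mutant grown at 25 °C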
tim10-1 inh – growth inhibitors of tim10-1 mutant yeast, primary screen, luminescence, uHTS | inhibition, % at 20 µM | 330,000 compounds, 2.2% hits | S. cerevisiae tim10-1 ts strain growth, BacTiter-Glo, 24 h | AID 463190, 2010;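 active = inhibition of at least 40%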;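 also: mutant grown at 25 °C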
SKKanGAS inh – S. pyogenes SKKanGAS growth inhibitors in kanamycin, primary screen, streptokinase expression inhibitor project, SKKanGAS strain, BacTiter-Glo luminescence; 6 h; inhibition, % at 7.5 µM; 300,000 compounds, 1.3% hits; AID 1662, 2009;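 active = mean replicate score, as percent of positive control median, at least 50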;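 also: strain carries kanamycin resistance gene driven by streptokinase promoter and grows in 40 µg/ml kanamycin; loss of luminescence reflects streptokinase promoter inhibition or plain growth inhibition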
TIM10 inh – growth inhibitors of isogenic TIM10 control yeast, primary screen, counter-screen for tim10-1 yeast inhibitor project, luminescence, uHTS; S. cerevisiae TIM10 strain growth, BacTiter-Glo luminescence, 24 h; inhibition, % at 10 µM; 330,000 compounds, 1.4% hits; AID 463195, 2010;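 active = inhibition of 40% or more at the single tested concentration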;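 also: wild-type TIM10 isogenic control strain grown at permissive 25 °C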
ATG4B inh – ATG4B protease inhibitors, primary screen, biochemical, fluorescence, uHTS | Cysteine protease ATG4B (Homo sapiens), Q9Y4P1 | ATG4B cleavage of LC3-PLA2, NBD-HPC fluorescence, 1 h | inhibition, % at 8.33 µM | 340,000 compounds, 0.51% hits; in the data active = inhibition above about 40%
Target sequence (Q9Y4P1 whole entry, looked up): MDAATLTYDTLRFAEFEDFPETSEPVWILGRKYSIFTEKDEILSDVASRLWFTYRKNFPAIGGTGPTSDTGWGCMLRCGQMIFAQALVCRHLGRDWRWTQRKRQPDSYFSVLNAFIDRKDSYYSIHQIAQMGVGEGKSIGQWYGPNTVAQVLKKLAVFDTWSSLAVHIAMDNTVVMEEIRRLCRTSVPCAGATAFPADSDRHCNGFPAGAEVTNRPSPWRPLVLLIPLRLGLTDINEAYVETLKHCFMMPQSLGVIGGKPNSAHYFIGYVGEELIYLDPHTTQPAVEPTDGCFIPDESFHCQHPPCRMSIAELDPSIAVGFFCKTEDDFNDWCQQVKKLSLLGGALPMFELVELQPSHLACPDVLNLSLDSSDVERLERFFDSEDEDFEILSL
tim23-1 conf – tim23-1 mutant yeast growth inhibitors, confirmation, luminescence, single concentration | AID 463218, 2010 | 4,400 compounds, 83% hits | shares compounds with tim23-1 inh | inhibition, % at 20 µM | S. cerevisiae tim23-1 growth, BacTiter-Glo luminescence, 24 h;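 active = inhibition above about 39% in either of two replicate wells at 20 µM, limit read from the data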;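 also: temperature-sensitive tim23-1 mutant grown at 25 °C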
Large screens that a line does not name were inactive (follow-up assays come after a bar, where shown).

COc1ccc(N(C(=O)c2cccc([N+](=O)[O-])c2)S(=O)(=O)c2cccs2)cc1	none
N#CC1=C(N)c2ccccc2CC12CCCCC2	tim23-1 inh 51.1 | tim23-1 conf 41.0
O=C(OCC(=O)N1CCc2ccccc2C1)c1cccnc1Cl	none
O=C(Nc1ccc(NC(=O)C2CC2)nc1)c1cccnc1	tim23-1 inh 53.2 | tim23-1 conf inactive
O=C(Nc1cccc(-c2ccc(N3CCCCC3)nn2)c1)c1ccc(Br)o1	tim23-1 inh 54 | tim23-1 conf 59
O=C1[C@H]2CCC=C[C@H]2[C@H](c2cccc(Br)c2)N1Cc1ccccc1	tim23-1 inh 58 (no result: SKKanGAS inh, ATG4B inh) | tim23-1 conf 53
COc1ccccc1-c1sc2ccccc2c1-c1ccc(OCCN2CCCCC2)cc1	tim23-1 inh 52 (no result: SKKanGAS inh) | tim23-1 conf inactive
CN=C1S/C(=C\c2cccc(Cl)c2Cl)C(=O)N1C	tim23-1 inh 50.3 (no result: PfHsp90 yeast 2) | tim23-1 conf 60.1
O=C(c1ccc(-c2nc3ccccc3s2)s1)N1CCOCC1	tim23-1 inh 53.3 (no result: PfHsp90 yeast 2) | tim23-1 conf 43.9
NC(=S)Nc1cccc2cn[nH]c12	none
Cc1ccc(Cl)cc1N=C(N)N=C(N)N	none
CCOC(=O)CN1C(=O)S/C(=C\c2ccc3c(c2)OCO3)C1=O	none
Oc1c(Cl)cc(Cl)cc1C=Nc1ccccc1N1CCCC1	tim23-1 inh 57 (no result: PfHsp90 yeast 2, ATG4B inh) | tim23-1 conf 54
CCOc1ccc(N(C(C)C(=O)NC2CCCCCC2)S(C)(=O)=O)cc1 (stereo unspecified)	none
N#C/C(=C\c1ccccc1)C(=O)Nc1cccnc1	tim23-1 inh 50 | tim23-1 conf 50
O=C(N/N=C/C=C\c1ccco1)c1cccs1	tim23-1 inh 64.1 | tim23-1 conf 52.8
CCOC(=O)c1nnc(-c2ccccc2)nc1Oc1ccccc1Cl	tim23-1 inh 53.2 (no result: PfHsp90 yeast 2) | tim23-1 conf 55.6
O=C(Nc1cccc(-c2nnc(-c3ccccc3)o2)c1)c1ccc(Br)o1	tim23-1 inh 73, SKKanGAS inh inconclusive | tim23-1 conf 63
COC(=O)CC1COc2ccccc2N1S(=O)(=O)c1ccc(Br)cc1 (stereo unspecified)	tim23-1 inh 53.5 | tim23-1 conf inactive
Fc1ccc(C(c2nnnn2Cc2ccco2)N2CCN(C3CCCCC3)CC2)cc1 (stereo unspecified)	none
COc1ccccc1/C=C/C(=O)NC(=S)NC(C)C	tim23-1 inh 59.0 | tim23-1 conf 41.1
CC(Oc1ccccc1)C(=O)Nc1cccc(NC(=O)c2ccco2)c1 (stereo unspecified)	none
CCc1ccc(/C=C(\C)C(=O)c2c(C)cc(C)[nH]c2=O)cc1	none
CCC(=O)NC(c1cc(Cl)c2cccnc2c1O)C(C)C (stereo unspecified)	tim23-1 inh 52.4 (no result: SKKanGAS inh) | tim23-1 conf 52.5
Cc1ccc(C)c(N2CCN(C(=O)Cn3c(=O)[nH]c4ccsc4c3=O)CC2)c1	none (no result: PfHsp90 yeast 2)
COc1ccc(-c2nc3ccccn3c2CN2CCN(c3ccccc3F)CC2)cc1	tim23-1 inh 54.8 | tim23-1 conf 39.9
CCCCCCC#Cc1cncc(C(=O)NNC(=O)Nc2cc(Cl)cc(Cl)c2)c1	none (no result: PfHsp90 yeast 2)
Cc1ccc(-n2c(C)csc2=N)cc1	none
S=C(S)OC1CC2CC1C1CCCC21 (stereo unspecified)	none (no result: tim23-1 inh, tim10-1 inh, SKKanGAS inh, TIM10 inh)
COc1ccc(C(=O)NCC(=O)OCC(=O)NC23CC4CC(CC(C4)C2)C3)cc1	none (no result: SKKanGAS inh)
CCOP(=O)(OCC)C(Nc1ccccc1)c1cc(OC)ccc1OC (stereo unspecified)	tim23-1 inh 52 | tim23-1 conf inactive
O=c1cc(-c2ccc(Cl)cc2)oc(=O)[nH]1	none
COc1ccccc1/C=C/C=N/n1c(C2CCCCC2)n[nH]c1=S	none
C/C(N)=C(/C#N)C(=O)CSc1nc2ccccc2c(=O)n1Cc1ccc(C)cc1	tim23-1 inh 57.2 | tim23-1 conf inactive
CC(C)(C)c1ccc(/C=C(\C#N)C(=O)Nc2ccccn2)cc1	tim23-1 inh 55 | tim23-1 conf 61
Cc1ccc(NCC(=O)N/N=C\c2ccc([N+](=O)[O-])o2)cc1	tim23-1 inh 55 | tim23-1 conf 41
CCC(C)[C@H](NC(=O)NCc1ccc(Cl)cc1)C(=O)OC (stereo partly specified)	none
COc1ccc(NCc2ccc([N+](=O)[O-])s2)c(OC)c1	none (no result: tim23-1 inh, tim10-1 inh, SKKanGAS inh, TIM10 inh)
CCOc1ccc(/C(O)=C2/C(=O)C(=O)N(c3ccccn3)C2c2ccc(C)cc2)c(C)c1 (stereo unspecified)	none
CCCCOc1ccc(N=Nc2ccc(N)nc2N)cn1	tim23-1 inh 80 | tim23-1 conf 70
COc1ccc(CCn2c(N)c(C(=O)NCc3ccco3)c3nc4ccccc4nc32)cc1	none
Cc1c(CCOC(=O)C23CC4CC(CC(C)(C4)C2)C3)sc[n+]1CC(=O)c1ccccc1	tim23-1 inh 62 | tim23-1 conf inactive
COc1ccc(Nc2nc(N)c([N+](=O)[O-])c(NCCO)n2)cc1	none (no result: PfHsp90 yeast 2)
CCC(C)[C@H](NC(=O)N1CC(=O)Nc2ccccc21)C(=O)Nc1ccccc1C (stereo partly specified)	none
O=[N+]([O-])c1cccnc1N1CCCCC1	none
CCOC(=O)C1CCN(S(=O)(=O)c2ccc3c(c2)CC(C)N3C(=O)C2CCC2)CC1 (stereo unspecified)	tim23-1 inh 51 | tim23-1 conf 43
Cc1cccc(-n2c(=O)c3c(n4cnnc24)-c2ccccc2CC32CCCCC2)c1	none
N=c1sccn1CC(=O)Nc1cc(Cl)ccc1Oc1ccccc1	tim23-1 inh 65.7 | tim23-1 conf inactive
CCOc1ccccc1NC(=O)C(=O)N/N=C/c1cc(Br)ccc1O	tim23-1 inh 58.8 | tim23-1 conf 51.1
Cc1cc(NCCCN2CCOCC2)n2ncc(-c3ccccc3)c2n1	none
O=C1[C@H]2CCC=C[C@H]2[C@H](c2ccccc2Br)N1Cc1ccccc1	tim23-1 inh 57 (no result: SKKanGAS inh) | tim23-1 conf inactive
CC1(C)Cc2ccccc2-c2nc(NN)[nH]c(=O)c21	tim23-1 inh 50.7 | tim23-1 conf inactive
Oc1ccc(/C=N/N(c2ccccc2)c2ccccc2)cc1O	tim23-1 inh 68.4 | tim23-1 conf 44.6
N#C/C(=C\c1ccccc1)C(=O)Nc1ccccn1	tim23-1 inh 53 | tim23-1 conf inactive
c1ccc(-c2sc3ccccc3c2-c2ccc(OCCN3CCCC3)cc2)cc1	tim23-1 inh 61 (no result: SKKanGAS inh) | tim23-1 conf 42
O=C(Nc1ccccc1)C1CCCN1S(=O)(=O)c1cccs1 (stereo unspecified)	none (no result: PfHsp90 yeast 2)
COc1ccc(C(=O)OCC(=O)c2ccc3[nH]c(=O)[nH]c3c2)c(OC)c1OC	none (no result: SKKanGAS inh)
COc1ccccc1N1CCN(C(=O)c2ccc(-c3ccc(Cl)cc3)o2)CC1	tim23-1 inh 51.7 (no result: PfHsp90 yeast 2, SKKanGAS inh) | tim23-1 conf 48.0
